# Measurements from PubChem BioAssay (NCATS).
# “And” between values parts separate entries of the source, which are not always exact repeats. Equal values may be shown once. Inconclusive results are not listed. Where a call stands in place of a potency, no number is given. The source made the active and inactive calls. Unless noted, calls come from the whole dose curve; as a rule, active = well fitted curve in the direction sought with a large enough effect; inconclusive = small, poorly fitted or top-dose-only effect, or another doubt; inactive = no such curve, though single readings can be large; an effect the other way counts as inactive or inconclusive.
# How the values were obtained:
# [1] = target: DNA polymerase III PolC-type (Bacillus subtilis (strain 168)) (UniProt P13267); test: qHTS Validation Assay for the Inhibitors of DNA Replication in Gram-Positive Bacteria (AID 485295);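 note: PicoGreen fluorescence of double-stranded DNA made on primed circular M13 template; series mostly up to about 57 µM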
# Chain of DNA polymerase III PolC-type (Bacillus subtilis (strain 168)) (P13267 whole entry, looked up): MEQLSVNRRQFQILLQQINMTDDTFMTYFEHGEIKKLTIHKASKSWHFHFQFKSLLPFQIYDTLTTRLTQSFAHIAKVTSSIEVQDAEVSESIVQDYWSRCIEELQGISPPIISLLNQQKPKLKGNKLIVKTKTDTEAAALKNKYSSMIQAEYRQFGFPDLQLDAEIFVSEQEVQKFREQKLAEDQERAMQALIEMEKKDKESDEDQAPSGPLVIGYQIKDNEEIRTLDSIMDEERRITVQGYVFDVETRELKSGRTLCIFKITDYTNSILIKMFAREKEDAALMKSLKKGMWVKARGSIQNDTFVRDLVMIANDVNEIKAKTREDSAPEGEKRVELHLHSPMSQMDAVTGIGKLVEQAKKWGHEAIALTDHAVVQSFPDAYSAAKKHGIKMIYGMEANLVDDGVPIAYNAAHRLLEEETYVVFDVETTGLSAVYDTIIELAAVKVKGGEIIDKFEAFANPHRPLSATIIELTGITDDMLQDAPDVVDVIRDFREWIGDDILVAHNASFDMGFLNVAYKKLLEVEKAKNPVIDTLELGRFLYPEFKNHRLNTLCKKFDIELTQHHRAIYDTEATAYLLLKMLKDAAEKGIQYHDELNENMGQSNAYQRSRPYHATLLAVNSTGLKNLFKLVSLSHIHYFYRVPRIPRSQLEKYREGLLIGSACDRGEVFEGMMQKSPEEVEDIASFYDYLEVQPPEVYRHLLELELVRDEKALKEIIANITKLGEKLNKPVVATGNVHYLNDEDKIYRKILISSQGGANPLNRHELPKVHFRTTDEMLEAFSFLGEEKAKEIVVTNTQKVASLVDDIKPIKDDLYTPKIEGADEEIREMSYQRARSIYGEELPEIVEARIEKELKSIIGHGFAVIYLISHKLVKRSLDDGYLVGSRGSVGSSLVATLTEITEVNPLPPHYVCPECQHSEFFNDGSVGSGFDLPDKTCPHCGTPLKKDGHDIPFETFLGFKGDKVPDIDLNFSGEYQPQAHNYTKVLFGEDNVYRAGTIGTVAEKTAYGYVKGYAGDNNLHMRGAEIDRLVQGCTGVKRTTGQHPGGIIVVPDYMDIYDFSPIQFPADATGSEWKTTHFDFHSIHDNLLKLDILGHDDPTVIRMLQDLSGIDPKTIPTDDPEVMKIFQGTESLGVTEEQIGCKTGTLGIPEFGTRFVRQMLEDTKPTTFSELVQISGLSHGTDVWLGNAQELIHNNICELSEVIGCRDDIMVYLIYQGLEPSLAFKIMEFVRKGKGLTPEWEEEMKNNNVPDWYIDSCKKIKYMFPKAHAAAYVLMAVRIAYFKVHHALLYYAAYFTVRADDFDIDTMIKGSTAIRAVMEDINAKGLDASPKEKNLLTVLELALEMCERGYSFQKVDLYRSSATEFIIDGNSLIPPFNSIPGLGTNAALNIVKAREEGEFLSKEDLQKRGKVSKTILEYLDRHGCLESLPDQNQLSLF
# How it was run: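 Reconstituted B. subtilis Pol III holoenzyme (PolC, beta clamp, SSB, primase) preincubated with compound, then M13Gori single-stranded circular template with dNTPs/NTPs added; room temperature reaction. Stopped with EDTA/PicoGreen; dsDNA fluorescence read, EDTA as full-inhibition control.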
# [2] = target: Tumor susceptibility gene 101 protein (Homo sapiens) (UniProt Q99816); test: qHTS Validation Assay for Iinhibitors of HIV-1 Budding by Blocking the Interaction of PTAP/TSG101 (AID 485342; calls by dose curve)
# How it was run: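 Tsg101 binding domain (10 uM) with FITC-labeled PTAP peptide (50 nM) in HEPES pH 7.5 buffer, 20 min at r.t. with compounds. Binding measured by fluorescence polarization.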
# [3] = qHTS Validation Assay to Find Inhibitors of Chronic Active B-Cell Receptor Signaling (AID 485345; active = well fitted curve in the direction sought with a large enough effect in the main read-out, with a control signal flat, not every such curve was filed as active)
# How it was run: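 TMD8 ABC-DLBCL cells stably carrying doxycycline-inducible IkappaBalpha–green luciferase fusion plus unfused red luciferase; compounds 46 uM to 3 nM, 4 h at 37C with doxycycline. Corrected green/red luminescence ratio normalized to 10 uM MG-132 and basal cell wells; curves fitted.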
# [4] = target: Beta-2 adrenergic receptor (Homo sapiens) (UniProt P07550); test: qHTS validation assay of beta-arrestin-biased ligands of beta2-adrenergic receptor (AID 485366)
# Chain of Beta-2 adrenergic receptor (Homo sapiens) (P07550 whole entry, looked up): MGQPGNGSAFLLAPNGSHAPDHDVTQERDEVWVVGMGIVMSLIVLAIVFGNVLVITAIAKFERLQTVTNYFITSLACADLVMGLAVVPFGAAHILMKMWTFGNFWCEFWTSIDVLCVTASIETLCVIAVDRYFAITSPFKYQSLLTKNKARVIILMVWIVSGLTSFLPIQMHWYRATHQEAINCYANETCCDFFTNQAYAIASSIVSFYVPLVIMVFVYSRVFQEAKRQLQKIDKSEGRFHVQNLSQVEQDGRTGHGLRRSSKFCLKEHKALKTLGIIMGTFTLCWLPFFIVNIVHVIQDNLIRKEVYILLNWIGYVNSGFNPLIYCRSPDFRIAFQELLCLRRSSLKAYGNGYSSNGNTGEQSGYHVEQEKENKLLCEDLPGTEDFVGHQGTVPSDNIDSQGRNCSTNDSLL
# How it was run: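 Tango cells (recombinant beta2-AR with recombinant beta-arrestin; recruitment releases tTA driving luciferase) were treated with compounds titrated up to 46 microM for 18 hr at 37 degrees C. Luminescence gave %Activity, and concentration-response curves were curve-classified.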
# [5] = Quantitative high throughput screen for delayed death inhibitors of the malarial parasite plastid, 96 hour incubation (AID 488745);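 note: luciferase-expressing P. falciparum in erythrocytes at 2% hematocrit and 0.1% parasitemia; series mostly up to about 29 µM; nearly all actives have a fitted effect of over 70% in size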
# How it was run: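 Infected erythrocytes were added to compound in Albumax-supplemented RPMI 1640 at 0.1% parasitemia and 2% hematocrit (final), incubated 96 h at 37 C under 5% CO2, then luciferase reagent was added and luminescence measured.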
# [6] = Quantitative high throughput screen for delayed death inhibitors of the malarial parasite plastid, 48 hour incubation (AID 488752); note: nearly all actives have a fitted effect of over 65% in size
# How it was run: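 Readout is firefly luciferase luminescence from a reporter integrated into the parasite genome, with lower signal taken as inhibited growth. Infected red cells (0.1% parasitemia, 2% hematocrit final) are cultured with compound for one 48 h cycle at 37 C.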
# [7] = target: Thioredoxin reductase 1, cytoplasmic (Rattus norvegicus) (UniProt O89049); test: qHTS Assay for Substrates of Mammalian Selenoprotein Thioredoxin Reductase 1 (TrxR1) (AID 488772);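 note: NADPH fluorescence in the first read after selenite addition and not the 8 min delta; series mostly up to about 57 µM; a drop in NADPH fluorescence below the no-compound background marks a TrxR1 substrate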
# How it was run: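 Quantitative HTS in Tris-HCl buffer at pH 7.5 with EDTA and Tween-20, using rat TrxR1, 400 uM NADPH and 400 uM selenite (final). A fall in initial NADPH fluorescence relative to background marked substrate behaviour.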
# [8] = target: Thioredoxin reductase 1, cytoplasmic (Rattus norvegicus) (UniProt O89049); test: qHTS Assay for Inhibitors of Mammalian Selenoprotein Thioredoxin Reductase 1 (TrxR1) (AID 488773); settings: Potency: inhibition;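 note: drop in NADPH fluorescence over an 8 min run after selenite addition; series mostly up to about 57 µM; nearly all actives have a fitted effect of over 40% in size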
# How it was run: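 Steps: enzyme (90 nM) plus NADPH (400 uM final), 5 min at ~22 deg C; compound added, 15 min; selenite (400 uM final) added; fluorescence followed for 8 min. Concentration-response curves derived from the normalized delta values.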
# [9] = target: M-phase phosphoprotein 8 (Homo sapiens) (UniProt Q99549); test: qHTS Validation Assay for Inhibitors for MPP8 Chromodomain Interactions with Methylated Histone Tails (AID 488949); note: top concentration of the series differs between compounds; nearly all actives have a fitted effect of over 55% in size
# Chain of M-phase phosphoprotein 8 (Homo sapiens) (Q99549 whole entry, looked up): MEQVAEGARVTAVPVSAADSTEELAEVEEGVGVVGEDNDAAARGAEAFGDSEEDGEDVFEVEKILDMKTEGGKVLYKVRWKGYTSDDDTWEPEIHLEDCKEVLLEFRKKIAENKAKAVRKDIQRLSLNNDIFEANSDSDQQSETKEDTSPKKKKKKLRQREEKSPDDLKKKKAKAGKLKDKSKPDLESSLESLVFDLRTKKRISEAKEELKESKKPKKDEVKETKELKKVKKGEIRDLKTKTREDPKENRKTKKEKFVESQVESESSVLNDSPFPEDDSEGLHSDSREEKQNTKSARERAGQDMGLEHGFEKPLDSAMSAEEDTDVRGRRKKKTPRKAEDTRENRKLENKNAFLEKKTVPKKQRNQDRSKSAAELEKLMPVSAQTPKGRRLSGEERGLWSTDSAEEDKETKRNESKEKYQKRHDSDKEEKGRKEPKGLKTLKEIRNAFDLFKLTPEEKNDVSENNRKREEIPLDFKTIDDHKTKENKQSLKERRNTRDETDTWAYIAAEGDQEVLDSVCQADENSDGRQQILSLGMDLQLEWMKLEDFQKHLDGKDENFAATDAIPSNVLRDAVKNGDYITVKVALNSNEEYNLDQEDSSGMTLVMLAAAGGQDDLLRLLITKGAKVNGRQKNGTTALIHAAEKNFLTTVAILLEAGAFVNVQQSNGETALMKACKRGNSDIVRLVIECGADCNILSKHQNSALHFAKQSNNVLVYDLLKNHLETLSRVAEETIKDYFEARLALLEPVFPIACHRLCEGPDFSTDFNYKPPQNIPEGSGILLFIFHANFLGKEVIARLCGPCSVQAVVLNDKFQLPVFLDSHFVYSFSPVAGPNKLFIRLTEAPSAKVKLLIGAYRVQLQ
# How it was run: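 MPP8 (50 nM) was pre-bound to 50 nM biotinylated H3(1-18)K9me3 peptide in PBS pH 7.4 with 0.01% Tween-20. Compounds were then added for 30 min at room temperature, and complex disruption was read by AlphaScreen with streptavidin donor and nickel-chelate acceptor beads.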
# [10] = target: Chromobox protein homolog 1 (Homo sapiens) (UniProt P83916); test: qHTS Validation Assay for Inhibitors of HP1-beta Chromodomain Interactions with Methylated Histone Tails (AID 488953);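 note: loss of AlphaScreen luminescence from HP1-beta binding biotinylated H3K9me3 peptide; series mostly up to about 110 µM; nearly all actives have a fitted effect of over 50% in size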
# Chain of Chromobox protein homolog 1 (Homo sapiens) (P83916 whole entry, looked up): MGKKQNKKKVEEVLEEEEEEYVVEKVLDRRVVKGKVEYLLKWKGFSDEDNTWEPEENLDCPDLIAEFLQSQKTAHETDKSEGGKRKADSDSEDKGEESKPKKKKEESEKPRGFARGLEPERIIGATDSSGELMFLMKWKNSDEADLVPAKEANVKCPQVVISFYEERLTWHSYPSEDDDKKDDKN
# How it was run: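 50 nM HP1-beta + 50 nM biotin-H3(1-18)K9me3, PBS pH 7.4, 0.01% Tween-20, 30 min RT; compound added, 30 min RT; AlphaScreen beads 10 ug/mL final, 30 min dark; luminescence read.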
# [11] = target: Methanococcus maripaludis chaperonin (MmCpn) (UniProt Q6LX38); test: High-Throughput Screening for Modulators of Cytosolic Chaperonin Activity: MmCpn Primary Screen (AID 488978);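 note: 50 nM MmCpn enzyme hydrolysing 30 µM ATP at 37 °C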
# Chain of Methanococcus maripaludis chaperonin (MmCpn) (Q6LX38 1-543): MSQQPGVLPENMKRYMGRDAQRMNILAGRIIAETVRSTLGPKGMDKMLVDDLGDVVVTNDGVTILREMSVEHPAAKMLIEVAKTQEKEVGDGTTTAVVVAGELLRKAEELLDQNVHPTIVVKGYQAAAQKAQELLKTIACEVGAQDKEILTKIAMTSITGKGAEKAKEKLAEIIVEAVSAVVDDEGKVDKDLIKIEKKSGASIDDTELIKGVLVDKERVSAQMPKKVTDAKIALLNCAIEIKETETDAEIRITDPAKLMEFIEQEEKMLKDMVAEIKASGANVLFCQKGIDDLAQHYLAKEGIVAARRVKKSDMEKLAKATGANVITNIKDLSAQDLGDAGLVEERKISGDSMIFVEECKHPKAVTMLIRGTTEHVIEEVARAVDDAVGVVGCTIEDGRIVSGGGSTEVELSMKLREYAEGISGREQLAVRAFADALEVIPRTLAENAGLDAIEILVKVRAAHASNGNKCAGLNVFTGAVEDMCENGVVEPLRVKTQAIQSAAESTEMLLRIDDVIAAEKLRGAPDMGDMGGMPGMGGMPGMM
# How it was run: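 MmCpn at 50 nM final was preincubated 5 min at RT with compound. ATP was then added at 30 uM final for 10 min at 37 C. ADP formed was detected by Transcreener HTRF (665/590 nm).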
# [12] = target: Transient receptor potential cation channel subfamily V member 1 (Homo sapiens) (UniProt Q8NER1); test: HTS Assay for Compounds that Act as Enhancers of the Vanilloid Receptor 1 (AID 488979)
# How it was run: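 TRPV1 cells loaded with Fluo-8 calcium dye; compound added and Ca2+ signal (ex 480/em 520 nm) followed 3 min, then capsaicin at EC20 added and read 2 more min to detect enhancement.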
# [13] = target: D(1A) dopamine receptor (Homo sapiens) (UniProt P21728); test: HTS Assay for Allosteric Agonists of the Human D1 Dopamine Receptor: Primary Screen for Agonists (AID 488981)
# Chain of D(1A) dopamine receptor (Homo sapiens) (P21728 whole entry, looked up): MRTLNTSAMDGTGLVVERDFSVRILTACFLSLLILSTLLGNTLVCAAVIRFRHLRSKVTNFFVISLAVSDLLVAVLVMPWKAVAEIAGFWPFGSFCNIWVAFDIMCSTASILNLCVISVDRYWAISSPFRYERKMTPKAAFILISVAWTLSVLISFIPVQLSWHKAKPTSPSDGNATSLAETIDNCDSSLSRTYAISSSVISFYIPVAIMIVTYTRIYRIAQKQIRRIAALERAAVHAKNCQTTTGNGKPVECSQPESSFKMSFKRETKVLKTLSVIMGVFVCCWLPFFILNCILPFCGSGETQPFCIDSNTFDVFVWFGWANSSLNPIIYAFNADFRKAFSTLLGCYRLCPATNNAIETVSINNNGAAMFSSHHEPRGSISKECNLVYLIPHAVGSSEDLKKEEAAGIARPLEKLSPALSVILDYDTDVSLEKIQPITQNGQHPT
# How it was run: (§1)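 Tetracycline-induced HEK293 Trex D1 cells with forced coupling to calcium, loaded with no-wash calcium dye; kinetic fluorescence read 180 s after compound addition for agonism, then a further 180 s after an EC20 dopamine challenge for potentiation.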
# [14] = target: D(1A) dopamine receptor (Homo sapiens) (UniProt P21728); test: HTS Assay for Allosteric Agonists of the Human D1 Dopamine Receptor: Primary Screen for Potentiators (AID 488982)
# How it was run: as §1
# [15] = target: ATP-dependent 6-phosphofructokinase (Trypanosoma brucei brucei) (UniProt O15648); test: qHTS Assay to Find Inhibitors of T. brucei phosphofructokinase: hit validation (AID 492961);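 note: luminescence reports ADP formed as PFK phosphorylates fructose-6-phosphate with ATP; series mostly up to about 51 µM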
# Chain of ATP-dependent 6-phosphofructokinase (Trypanosoma brucei brucei) (O15648 whole entry, looked up): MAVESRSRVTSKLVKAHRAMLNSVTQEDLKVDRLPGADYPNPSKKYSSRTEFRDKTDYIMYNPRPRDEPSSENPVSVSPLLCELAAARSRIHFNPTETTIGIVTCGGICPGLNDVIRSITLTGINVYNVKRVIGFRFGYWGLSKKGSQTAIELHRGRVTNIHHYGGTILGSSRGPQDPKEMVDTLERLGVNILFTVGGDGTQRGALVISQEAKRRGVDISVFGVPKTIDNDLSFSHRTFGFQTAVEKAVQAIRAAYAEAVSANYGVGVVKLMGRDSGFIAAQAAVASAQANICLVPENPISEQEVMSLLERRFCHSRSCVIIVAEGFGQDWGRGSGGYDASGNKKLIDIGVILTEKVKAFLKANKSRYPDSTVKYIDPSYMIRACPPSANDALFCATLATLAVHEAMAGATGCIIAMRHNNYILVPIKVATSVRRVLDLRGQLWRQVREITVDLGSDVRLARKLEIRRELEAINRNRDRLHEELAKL
# How it was run: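 Inhibition of parasite PFK is measured as reduced ADP formation, quantified via luciferase after ATP depletion. Assay used 0.1 mM ATP, 0.5 mM F6P, 1.25 nM enzyme, 45 min incubation.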
# [16] = Validation screen for small molecules that induce genotoxicity in human embryonic kidney (HEK293T) cells expressing luciferase-tagged ELG1 (AID 493106)
# How it was run: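 Luminescence from an ELG1-luciferase fusion serves as the read-out, rising when genetic stress elevates ELG1 protein. HEK293T reporter cells (2,000 per well) received 23 nL compound, incubated 16 hr at 37 °C, then ONE-Glo for 30 min at room temperature.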
# [17] = target: Thyrotropin-releasing hormone receptor (Homo sapiens) (UniProt P34981); test: qHTS for Small Molecule Agonists and Allosteric Enhancers of Human TRH Receptor: Validation Screen for Agonists (AID 493127;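 active = calcium activation more than 3 SD above the typical response in the agonist read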;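 note: intracellular calcium rise by fluo-8 fluorescence before TRH EC20 addition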); settings: TRH receptor agonist cell assay; at 2 µM; stronger effect = higher value
# How it was run: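 Cells 2000/well, 10% FCS, 18 h 33.5C/5% CO2 → fluo-8 Ca dye, RT 30 min–1.5 h → FDSS baseline 10 × 1 s → compound added → 230 cycles (1 s/cycle) agonist mode. TRH controls.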
# [18] = Nrf2 qHTS screen for inhibitors: Validation (AID 493153; active = well fitted inhibition curve with a large enough effect in the main read-out, with a control signal flat, not every such curve was filed as active); settings: viability change: measured here: cytotoxicity max response
# How it was run: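 Luminescence from an ARE-firefly luciferase reporter in A549 cells gives Nrf2 inhibition; an earlier CellTiter-Fluor fluorescent read flags cytotoxicity. Cells in 5% FBS OPTI-MEM received compound dilution series for 18-24 h at 37°C.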
# [19] = qHTS for Inhibitors of Cell Surface uPA Generation: Validation Assay (AID 493164)
# How it was run: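 RAW 264.7 cells (4000/well) were plated overnight, then exposed for 18 h at 37 C, 5% CO2 to compounds in a 7-point 1:5 titration (2.45 nM–38.3 uM final). Intracellular ATP was read by ATP-Lite luminescence.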
# [20] = target: Flap endonuclease 1 (Homo sapiens) (UniProt P39748); test: qHTS Validation Assay for the Inhibitors of Human Flap endonuclease 1 (FEN1) (AID 488816)
# Chain of Flap endonuclease 1 (Homo sapiens) (P39748 whole entry, looked up): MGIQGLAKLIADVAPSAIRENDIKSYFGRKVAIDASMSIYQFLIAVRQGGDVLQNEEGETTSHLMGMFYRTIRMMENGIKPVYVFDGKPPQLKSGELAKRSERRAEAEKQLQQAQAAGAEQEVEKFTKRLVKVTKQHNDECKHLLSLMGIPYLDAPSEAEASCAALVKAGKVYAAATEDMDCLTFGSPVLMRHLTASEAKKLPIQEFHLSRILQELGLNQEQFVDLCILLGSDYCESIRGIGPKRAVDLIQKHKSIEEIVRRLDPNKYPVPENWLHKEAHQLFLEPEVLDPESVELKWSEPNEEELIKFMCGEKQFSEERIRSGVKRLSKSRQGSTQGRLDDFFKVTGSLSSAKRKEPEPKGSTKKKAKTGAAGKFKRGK
# How it was run: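 Human FEN1 (10 nM) preincubated 15 min at room temperature with compounds, then flap DNA substrate added at 50 nM final. Fluorescence read at 0 and 15 min; concentration-response fitted with four-parameter Hill equation.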
smiles,measurement,setting,value
CCN(CC)C(=O)c1ccc(O)c(OC)c1,outcome,[1],inactive
same,outcome,[2],inactive
same,outcome,[3],inactive
same,outcome,[4],inactive
same,Potency,[5],inactive
same,outcome,[6],inactive
same,Potency,[7],inactive
same,Potency,[8],inactive
same,Potency,[9],inactive
same,Potency,[10],inactive
same,outcome,[11],inactive
same,outcome,[12],inactive
same,outcome,[13],inactive
same,outcome,[14],inactive
same,outcome,[15],inactive
same,Potency,[16],inactive
same,activation,[17],0.938% (inactive)
same,outcome,[18],inactive
same,viability change,[18],8.03%
same,outcome,[19],inactive
CC(C)NCC(O)COc1cccc2[nH]ccc12 (stereo not drawn),outcome,[1],inactive
same,outcome,[2],inactive
same,outcome,[3],inactive
same,outcome,[4],inactive
same,Potency,[5],inactive
same,outcome,[6],inactive
same,Potency,[7],inactive
same,Potency,[8],inactive
same,outcome,[11],inactive
same,outcome,[12],inactive
same,outcome,[13],inactive
same,outcome,[14],inactive
same,Potency,[16],inactive
same,activation,[17],-0.25% (inactive)
same,outcome,[18],inactive
same,viability change,[18],3.18%
same,outcome,[19],inactive
O=C(O)CCc1nc(-c2ccccc2)c(-c2ccccc2)o1,outcome,[1],inactive
same,outcome,[2],inactive
same,outcome,[3],inactive
same,outcome,[4],inactive
same,Potency,[5],inactive
same,outcome,[6],inactive
same,Potency,[7],inactive
same,Potency,[8],inactive
same,Potency,[10],inactive
same,outcome,[11],inactive
same,outcome,[12],inactive
same,outcome,[13],inactive
same,outcome,[14],inactive
same,outcome,[15],inactive
same,Potency,[16],inactive
same,activation,[17],-0.125% (inactive)
same,outcome,[19],inactive
CN(C)CCC(c1ccccc1)c1ccccn1 (stereo not drawn),outcome,[1],inactive
same,outcome,[2],inactive
same,outcome,[3],inactive
same,outcome,[4],inactive
same,Potency,[5],inactive
same,outcome,[6],inactive
same,Potency,[7],inactive
same,Potency,[8],inactive
same,Potency,[9],inactive
same,Potency,[10],inactive
same,outcome,[11],inactive
same,outcome,[12],inactive
same,outcome,[13],inactive
same,outcome,[14],inactive
same,outcome,[15],inactive
same,Potency,[16],inactive
same,activation,[17],1.44% (inactive)
same,outcome,[18],inactive
same,viability change,[18],3.7%
same,outcome,[19],inactive
C[N+](C)(C)CCCCCC[N+](C)(C)C,outcome,[1],inactive
same,outcome,[2],inactive
same,outcome,[3],inactive
same,outcome,[4],inactive
same,Potency,[5],inactive
same,outcome,[6],inactive
same,Potency,[7],inactive
same,Potency,[8],inactive
same,outcome,[20],inactive
same,Potency,[9],inactive
same,Potency,[10],inactive
same,outcome,[11],inactive
same,outcome,[12],inactive
same,outcome,[13],inactive
same,outcome,[14],inactive
same,outcome,[15],inactive
same,Potency,[16],inactive
same,activation,[17],0.625% (inactive) and 0.562% (inactive)
same,outcome,[18],inactive
same,viability change,[18],-1.95% and 3.05%
same,outcome,[19],inactive
CC(=O)CCCCn1c(=O)c2c(ncn2C)n(C)c1=O,outcome,[1],inactive
same,outcome,[2],inactive
same,outcome,[3],inactive
same,outcome,[4],inactive
same,Potency,[5],inactive
same,outcome,[6],inactive
same,Potency,[7],inactive
same,Potency,[8],inactive
same,Potency,[9],inactive
same,Potency,[10],inactive
same,outcome,[11],inactive
same,outcome,[12],inactive
same,outcome,[13],inactive
same,outcome,[14],inactive
same,outcome,[15],inactive
same,Potency,[16],inactive
same,activation,[17],-2.31% (inactive)
same,outcome,[18],inactive
same,viability change,[18],-8.24%
same,outcome,[19],inactive
NCCS,outcome,[1],inactive
same,outcome,[2],inactive
same,outcome,[3],inactive
same,outcome,[4],inactive
same,Potency,[5],inactive
same,outcome,[6],inactive
same,Potency,[8],inactive
same,outcome,[20],inactive
same,Potency,[9],inactive
same,outcome,[11],inactive
same,outcome,[12],inactive
same,outcome,[13],inactive
same,outcome,[14],inactive
same,outcome,[15],inactive
same,Potency,[16],inactive
same,activation,[17],1.25% (inactive)
same,outcome,[18],inactive
same,viability change,[18],-10.7%
same,outcome,[19],inactive
COc1ccccc1N1CCN(CCCNc2cc(=O)n(C)c(=O)n2C)CC1,outcome,[1],inactive
same,outcome,[2],inactive
same,outcome,[3],inactive
same,outcome,[4],inactive
same,outcome,[6],inactive
same,Potency,[7],inactive
same,outcome,[20],inactive
same,Potency,[9],inactive
same,Potency,[10],inactive
same,outcome,[11],inactive
same,outcome,[12],inactive
same,outcome,[13],inactive
same,outcome,[14],inactive
same,outcome,[15],inactive
same,Potency,[16],inactive
same,activation,[17],-2.81% (inactive)
same,outcome,[18],inactive
same,viability change,[18],-8.38%
same,outcome,[19],inactive
